These results are taken from PubChem BioAssay AID449762 (Southern Research Specialized Biocontainment Screening …, 2010).

Screen size: about 330,000 compounds; about 1,900 (0.58%) were called active. About 4% were inconclusive and are not listed. Only a sample is shown. Entries with a potency or affinity are not part of this list. Unmarked numbers belong to inactive results. Cut-off read from the data, not from the text of the source: inconclusive = inhibition above about 70% without an active follow-up result; inactive = below that.

This experiment is described as follows: M. tuberculosis growth inhibition, HTS (AID 449762).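 Note: bacterial growth assessed after seven days of incubation.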 The settings on record: M. tuberculosis H37Rv growth inhibition, 7H9 media; at 25 µM; active compounds read high.
The term inhibition denotes the relative decrease from the control value, in per cent. Turning to `COc1ccc(C(=O)Nc2cccc([N+](=O)[O-])c2)cc1Br`, the inhibition is -1.62%.

For `COc1nccc(-c2ccc(F)cc2)c1C#N`, the inhibition was 6.03%.

`COc1ccc2c(c1)[nH]c1c(C)nccc12`: the inhibition was 34.6%.

For the molecule `COc1ccc2[nH]c3c(Cl)ncnc3c2c1`, the inhibition was -0.24%. For `COc1ccc(NC(C)C(=O)N/N=C/c2c(O)ccc3ccccc23)cc1` (stereo not drawn) the value was -2.98%. With `CN(C)S(=O)(=O)N1CCCN(S(=O)(=O)N(C)C)CC1`, the inhibition is -7.77%. For `CCCCC(=O)Nc1ccc(C)c(S(=O)(=O)N2CCCCCC2)c1` the value was -1.76%. For `Cc1ccc(NC(=O)Cc2ccc(Cl)cc2)cc1S(=O)(=O)N1CCCCCC1` the value was -4.17%; for `Cc1c(NC(=O)CC2NC(=O)NC2=O)c(=O)n(-c2ccccc2)n1C` (stereo not drawn), 4.59%. For `Cc1ccc(NC(=O)CSc2nc(N)cc(=O)[nH]2)cc1S(=O)(=O)N1CCCCCC1` the value was -1.26%; for `Cc1ccc(S(=O)(=O)NNC(=O)c2ccc(O)cc2)cc1`, 9.92%. For the molecule `Cc1ccc(C(=O)NNS(=O)(=O)c2ccccc2[N+](=O)[O-])cc1`, the inhibition was 4.03%.

For `C#CC[N+]1(C)C2CCC1CC(O)C2` (stereo not drawn), the inhibition is 6.2%.

For the molecule `COC(=O)/C(=C\c1c(OC)cc(OC)cc1OC)C(=O)c1ccc2c(c1)OCO2`, the inhibition was 17%.

`CCN1C(=O)CSc2ccc(C(=O)NCc3ccccc3)cc21`: the inhibition is -4.41%. With `CC(=O)O/C(=C\c1cn(C(C)=O)c2ccccc12)C(=O)O` the figure was -13.8%.

For the molecule `CC(=O)n1cc(C=C2C(=O)NC(=O)NC2=O)c2ccccc21`, the inhibition is 6.36%.

`Cc1oc(-c2ccc(Cl)cc2)nc1CS(=O)CC(=O)NC1CCCC1` (stereo not drawn): the inhibition is -1.04%. With `COc1cccc(N=Nc2c(N)[nH]n3c(=O)cc(-c4ccccc4)nc23)c1` the figure was 54.1%. For `Nc1[nH]n2c(=O)cc(-c3ccccc3)nc2c1N=Nc1ccc(S(N)(=O)=O)cc1` the value was 6.74%. In the case of `Cc1ccc(CNc2nc3ccccc3n3cnnc23)cc1`, the inhibition is -11.5%. Turning to `CCc1ccc(Nc2oc(C)cc(=O)c2C(C)=O)cc1`, the inhibition is 70%. Regarding `C/C(=N\N=C(/N)SC1CC(=O)N(c2ccccc2)C1=O)c1cccs1` (stereo not drawn), the inhibition is -5.01%.

As to `C/C(=N\N=C(/N)SC1CC(=O)N(c2cccc(Cl)c2)C1=O)c1cccs1` (stereo not drawn), the inhibition was 15.1%. For `O=C(C1CC=CCC1)N1CCC(CO)(Cc2ccc(Cl)cc2)CC1` (stereo not drawn) the value was 14.7%; for `CCCCNc1nc(Nc2ccc(C)c(Cl)c2)c2cnn(C)c2n1`, 10.1%.

As to `CCCNc1nc(Nc2ccc(C)c(Cl)c2)c2cnn(C)c2n1`, the inhibition was 14.2%. For `CC(C)(C)/C(Cn1cncn1)=N\OC(=O)Nc1ccc(Cl)cc1` the value was 11.8%; for `CN(Cc1nccs1)C(=O)CC1C(=O)NCCN1Cc1ccc(-c2ccccc2)cc1` (stereo not drawn), -5.55%. For `Cc1nc2cc(C(=O)N3CCC4(CC3)OCCO4)ccc2n1-c1ccc(Br)cc1` the value was 9.84%; for `COC(=O)CSc1nc(N2CCOCC2)c2c(c1C#N)CC(C)(C)OC2`, 4.99%. `CC(C)OC(=O)CSc1nc(N2CCOCC2)c2c(c1C#N)CC(C)(C)OC2`: the inhibition was 35.4%. Turning to `Cc1ccc(N(C(=O)Cn2nnc(-c3ccc(F)cc3)n2)C(C(=O)NC(C)(C)C)c2ccncc2)cc1` (stereo not drawn), the inhibition was 7.5%.

With `C#Cc1ccc(CN2CCN(Cc3ccsc3)C(CCO)C2)cc1` (stereo not drawn), the inhibition was -1.98%.

`N#CCCN(C(=O)COC(=O)CNC(=O)c1ccc(-c2ccccc2)cc1)c1ccc(F)cc1`: the inhibition is 67.5%. For `C/C(=N\NC(N)=S)c1ccccc1` the value was 0.26%; for `CCCCc1ccc(/C(C)=N/NC(=O)C2CCCC2)cc1`, -4.47%; for `Cc1ccccc1C(=O)Nc1cccc(N)c1`, -3.59%. With `Cc1ccc(S(=O)(=O)NCCCCCC(=O)Nc2c(C)n(C)n(-c3ccccc3)c2=O)cc1` the figure was -4.12%; with `CCCCN(C(=O)c1c(C)noc1C)c1c(N)n(CCC)c(=O)[nH]c1=O`, -2.29%; with `Cc1ccc(/C=C/C(=O)Nc2ccc(S(=O)(=O)Nc3onc(C)c3C)cc2)cc1`, -4.61%.

As to `COCCNC(=O)/C(C#N)=C/c1c(N2CCN(c3cccc(Cl)c3)CC2)nc2c(C)cccn2c1=O`, the inhibition was 8.89%. For `COCCCNC(=O)/C(C#N)=C/c1c(N2CCN(c3ccccc3)CC2)nc2c(C)cccn2c1=O` the value was 4.49%. With `CCOc1ccc(NC(=O)/C(=C\c2ccc(OC(C)=O)c(OC)c2)NC(C)=O)cc1` the figure was 4.59%.

Regarding `Cc1ccc(-c2nc(CS(=O)CC(=O)NCCN3CCCCC3C)c(C)o2)cc1` (stereo not drawn), the inhibition is -3.03%. For `CC(C)c1ccc(/C=C2\CC/C(=C\C=N\N(C)C)C2=O)cc1` the value was -3.15%; for `CN(C)/N=C/C=C1\CC/C(=C\c2ccc(Br)cc2)C1=O`, 3.13%; for `Cc1cc(-n2nc(C)cc2C)nc(N)n1`, -2.23%. In the case of `CCOC(=O)c1c(-c2ccc(F)cc2)csc1NC(=O)CN1C(=O)NC2(CCCCC2C)C1=O` (stereo not drawn), the inhibition is 4.04%.

In the case of `COc1ccc(/C=C/c2c(-c3ccc(OC)cc3)oc3cccnc23)cc1`, the inhibition is -6.31%. For `COc1ccc(/C=C/c2c(-c3ccc(OC)cc3)oc3ccccc23)cc1` the value was -5.2%. For the molecule `COc1ccc(C2C3=C(CC(C)(C)CC3=O)Nc3c2c(=O)n(C)c(=O)n3C)cc1OC` (stereo not drawn), the inhibition was -2.26%. In the case of `O=C(Cc1ccc([N+](=O)[O-])cc1)NCc1ccccc1Cl`, the inhibition was 0.6%. For `CCOC(=O)Cc1csc(NC(=O)CSc2nnc(-c3ccncc3)n2Cc2ccco2)n1`, the inhibition is 2.42%. As to `CC(C)c1onc(C(=O)N2CCN(c3ccccc3)CC2)c1[N+](=O)[O-]`, the inhibition was -4.37%. For `Cc1ccc(N(CCC#N)C(=O)COC(=O)c2cc(C)oc2C)cc1` the value was -1.99%; for `Cc1ccc(SCC(=O)OCC(=O)N(CCC#N)c2ccccc2)cc1C`, 27.2%; for `CC1(c2ccc3ccccc3c2)NC(=O)N(CC(=O)N2CCN(Cc3ccccc3)CC2)C1=O` (stereo not drawn), -2.77%. Consider `Cc1cc(NC(=O)c2cccnc2)ccc1NC(=O)c1cc2ccccc2o1`, for which the inhibition was 5.9%. With `Cc1cc(-c2c(C)[nH]n(-c3ccccc3)c2=O)n(-c2ccccc2)n1` the figure was -6.21%; with `Cc1[nH]n(-c2ccccc2)c(=O)c1-c1ccccc1`, 2.82%; with `O=C(Cc1ccc(Cl)cc1)N/N=C/c1cccc(O)c1`, 9.69%. With `COc1cc(/C=C2\SC(=Nc3ccc(O)cc3)NC2=O)cc(OC)c1O`, the inhibition was 2.36%. Turning to `CCc1ccc(N=C2NC(=O)/C(=C/c3cc(OC)c(OC)c(OC)c3)S2)cc1`, the inhibition was 6.19%. For `COc1cccc(NC(=O)Nc2cc(C(=O)O)ccc2C)c1` the value was 16.4%; for `O=C(CC1(O)C(=O)N(Cc2ccccc2Cl)c2ccccc21)c1ccco1` (stereo not drawn), 7.75%. For `CCc1cccc2c(C(=O)C(NCCOC)c3ccccc3)c[nH]c12` (stereo not drawn) the value was -0.65%; for `Cc1ccc(C(=O)Nc2cc([N+](=O)[O-])ccc2C)cc1`, 10.4%. With `CC(C)C(=O)Nc1cccc(-c2nc3ccccc3o2)c1` the figure was -4.29%; with `CC(=O)Nc1cccc(-c2nc3ccccc3c(=O)o2)c1`, 8.2%; with `CC(C)N(C(C)C)S(=O)(=O)c1ccc(NN)nc1`, 10%. For `CCCn1c(N2CCN(C(=O)Nc3ccc(Cl)cc3)CC2)nc2ccccc21`, the inhibition is -1.4%. With `CCn1c(N2CCN(Cc3ccc([N+](=O)[O-])cc3)CC2)nc2ccccc21`, the inhibition is 2.71%. For `CC1CC1C(=O)OCC(=O)NC(=O)c1ccc(C(C)(C)C)cc1` (stereo not drawn) the value was 4.17%. For `CC1C(C#N)=C(SCC(N)=O)NC2=C1C(=O)CC(C)(C)C2` (stereo not drawn) the value was 0.02%; for `CC(=O)NNC(=O)CCn1nnc(-c2ccc(Cl)cc2)n1`, 0.1%.

`COC(=O)c1nnn(CC(=O)NC(=O)Nc2cccc(C)c2C)c1C(=O)OC`: the inhibition was -2.49%. For the molecule `CCc1cc(C(N)=S)ccn1`, the inhibition is 40.1%. As for `CCc1ccc(C(N)=S)cc1`, the inhibition is 40.3%. For `CCOC(=O)c1[nH]c2ccc(F)cc2c1NC(=O)CCN1CCOCC1` the value was 7.04%; for `CCOc1ccccc1-c1nc(SCC(=O)O)n[nH]1`, 2.12%; for `CCC(=O)c1c[nH]c(C(=O)NCc2cccc(C(F)(F)F)c2)c1`, 3.92%. For `CCN1CC=C(c2c[nH]c3ccccc23)CC1` the value was 4.32%; for `C1=C(c2c[nH]c3ccccc23)CCN(Cc2ccccc2)C1`, 8.31%. For `Cc1ccc(S(=O)(=O)Nc2ccc(N=Nc3ccc(O)cc3)cc2)cc1` the value was 7.49%. For the molecule `Cc1cc(=O)oc2cc(NC(=O)C(C)Oc3cccc(Cl)c3)ccc12` (stereo not drawn), the inhibition was 4%. With `CCOC(=O)c1c(C)[nH]c(C(=O)COC(=O)c2ccc(O)cc2)c1C` the figure was -6.58%; with `OC(CN1CCCCC1)Cn1c2ccccc2c2ccccc21` (stereo not drawn), 8.7%; with `O=c1c2ccccc2n(CC(O)CN2CCCCC2)c2ccccc12` (stereo not drawn), -4.66%. For the molecule `CC(C)(C)OC(=O)N[C@@H](Cc1ccccc1)C(=O)N1CCC(C(=O)NCC(=O)O)CC1`, the inhibition is -2.02%.

On to `Cc1cccc(N2CCN(C(=O)CCCn3c(=O)[nH]c4ccsc4c3=O)CC2C)c1` (stereo not drawn), for which the inhibition was 6.71%. For `CCc1ccc2c(c1)[C@]1(C(=O)N2)[C@@H]2C(=O)N(Cc3ccccc3)C(=O)[C@@H]2[C@@H]2CCCN21` the value was -2.59%; for `CCn1nc(C)cc1C(=O)N1CCCC(C(=O)c2ccc3ccccc3c2)C1` (stereo not drawn), 0.73%.
